Data: PubChem BioAssay (NCI)
This is part of a sample that, as a whole, favours compounds with a hit. Of some 83,000 tested, about 20% had one in any assay.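 Single-dose data. Exposure time 48 hours. Values below 10 considered active.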 Active and inactive are the calls of the source.

Each compound was assayed on OVCAR-5 ovarian (assay: NCI-60 one-dose screen, 48 h (100 = growth as untreated, 0 = no growth, -100 = all killed)). Conditions: 10 µM unless noted.
For C#CCOc1ccc(C(Nc2cc(Cl)ccc2Cl)c2nnnn2C2CCCCC2)cc1 (configuration not stated), the growth was 93.1% (inactive). For Oc1ccc(CSc2nnc(-c3cnccn3)n2-c2ccccc2)c2cccnc12, the growth was 50.3% (inactive). With O=C(COc1ccc(C2SCC(=O)N2c2ccccc2)cc1)c1ccccc1 (configuration not stated) the growth was 104% (inactive). c1ccc(-c2c(-c3ccccc3)[n+](Cc3ccc4ccccc4c3)c(-c3ccccc3)n2Cc2ccc3ccccc3c2)cc1 was tested, and the growth was -96.3% (active). For O=C1[C@H]2Cc3c([nH]c4ccccc34)[C@H](c3ccc(Cl)cc3)N2C(=O)CN1C1CCN(Cc2c(Cl)cccc2Cl)CC1, the growth was 89.2% (inactive). With COc1ccc(/C=C/C(=O)c2nnn(-c3ccc(Br)cc3)c2C)cc1OC the growth was 94.1% (inactive). For CCC(CC)N1C(=O)/C(=c2\sc3n(c2=O)C2C(NN=3)N(CC)C(=O)N2CC)c2ccccc21 (configuration not stated), the growth was 29.8% (inactive). COc1ccc(-c2nnc(SCc3ccc(O)c4ncccc34)n2-c2ccccc2)cc1 was tested, and the growth was 53.3% (inactive). For C=C(C)[C@@H]1CC[C@]2(C(=O)NCCCN(CCC#N)CCC#N)CC[C@]3(C)[C@H](CC[C@@H]4[C@@]5(C)CCC(=O)C(C)(C)[C@@H]5CC[C@]43C)[C@@H]12, the growth was 103% (inactive). O=C(COc1ccc(C2SCC(=O)N2c2ccc(F)cc2)cc1)c1ccccc1 (configuration not stated) was tested, and the growth was 107% (inactive). For NCCN1CCN(c2nc(-c3ccccc3)nc3nc(-c4ccccc4)oc23)CC1, the growth was -82.9% (active). In the case of Cc1ccc(NC(=O)c2cccc(CN3CCN(C)CC3)c2)cc1Oc1ccc(-c2[nH]nc3ncnc(N)c23)cc1, the growth is reported as 80.8% (inactive).
